High-throughput results deposited in PubChem by National Center for Advancing Translational Sciences (NCATS).
This excerpt belongs to a sample that is enriched for hits.
Pf Dd2 growth: Plasmodium falciparum Dd2 growth inhibition; P. falciparum Dd2 growth, SYBR Green, 72 h; 120,000 tested, 4.3% active; AID 1347417; Potency, µM (titrated, usually from 28.9 µM), for the others: top-dose activity, negative = inhibition, hits mostly inhibitors; active means well fitted inhibition curve with a large enough effect;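 further: plate controls were DMSO vehicle for no effect and reference drug for full effect; nearly all actives have a fitted effect of over 65% in size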
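Readout: SYBR Green fluorescence, 485 nm excitation, 535 nm emission, after ~16 h lysis at 37C. Before that, Dd2-infected red cells (2.5% hematocrit) grew 72 h with compound, 29 uM top final concentration.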
An asterisk follows results filed as active; i = inactive; [ ] = remark or other dose. Potency means the concentration at half of the fitted maximal effect.

SMILES	Pf Dd2 growth
COc1ccc(Nc2cc(C)nc(-n3nc(C)cc3C)n2)cc1Cl	3.5µM*
CCOc1ccccc1NC(=O)Cn1c(-c2ccc(F)cc2)nc(C)c(CCO)c1=O	i
O=C(c1cccc(Cl)c1)N1CCC(N(Cc2ccccc2)C2CCOCC2)CC1	5µM*
CC(C)CCN1C(=O)CC[C@]2(C(=O)N3CCOCC3)CCCC[C@@H]12	-19%
Cc1cc(C)n(-c2ccc(F)cc2CN2CCCC(CO)(Cc3ccccc3)C2)n1 (stereo not given)	8.9µM*
O=C(c1cccc(Cl)c1)N1CCN(C2CCN(CCc3ccccc3)C2=O)CC1 (stereo not given)	i
O[C@@H]1CC(CNC2CCC2)(COc2cnccn2)C[C@@H]1O (stereo not given in full)	7%[44.1 µM]
O=C(c1ccc(-c2ccccc2CO)nc1)N1CCCN(c2ncccn2)CC1	-4%
O=C(O)c1ccc(CN2Cc3[nH]cnc3C[C@H]2c2nc(-c3ccc4ccccc4c3)no2)cc1	i
O=C(c1ccccc1C(F)(F)F)N1CCOc2ccc(CN3CCOCC3)cc2C1	-24%
COc1cc2c(cc1Oc1ccccc1)NC(=O)C21CCN(CCC(C)C)CC1	6.3µM*
CS(=O)(=O)NC[C@H]1Cn2c(-c3ccc4c(c3)OCCO4)cnc2CO1	i
COc1ccc(CC(=O)N2Cc3ccccc3CC23CCCN(C(=O)CN)C3)cc1 (stereo not given)	-21%
c1ccc(CN2CCN(c3nccc(-c4ccncc4)n3)CC2)nc1	2%
Cc1nc(-c2ccccc2)cc([C@H]2CN3CC[C@H]2C[C@@H]3CNC(=O)C2CCC2)n1	i
Cc1ncoc1C(=O)N1CCCN(S(=O)(=O)c2ccccc2)CCC(=O)NCC1	-2%
CC(=O)N1CCn2ncc(C(=O)N3CCOCC3)c2C1	8%[44.1 µM]
CN(C)C(=O)CCC[C@H]1NC[C@@H]2C[C@H]1CN(Cc1ccccc1)C2	-9%
CC(=O)N1CCc2sc(C(=O)NCc3cccc(Cl)c3)cc2C1	i
Cc1cccc(OCC(O)Cn2c(=N)n(CCN3CCCCC3)c3ccccc32)c1 (stereo not given)	10µM*
CCOC(=O)C1CCN(c2cc3c(cc2NC(=O)c2ccc(OC)c(OC)c2)n(C)c(=O)n3C)CC1	8.9µM*
CC1(C)[C@H](Cc2cc(CO)on2)C[C@@H]1NC(=O)C1CCC1	1%[44.1 µM]
COC(=O)c1ccc2nc(C[C@@H]3C[C@@H](C(C)C)[C@H](CNC(=O)c4cnccn4)C=C3C)[nH]c2c1	-5%
C#C[C@H]1CN2CC[C@H]1C[C@@H]2CNS(=O)(=O)c1ccc(OC)cc1	3.2µM*
COc1ccc(-c2nc3ccc(Cl)cn3c2Nc2ccc(C)cc2)cc1	-14%
SMILES	Pf Dd2 growth
CSc1ccc(-c2ccc3c(c2)C(=O)N2CCN(C(=O)CCC(=O)O)C[C@@H]2C(=O)N3)cc1	7%
Cc1nc(N2CCCC2)c2c(C(=O)N3CCN(c4ccccc4)CC3)c(C)oc2n1	-16%
CC(C)COc1cc(=O)n2c(c1C(=O)NC1CCN(C)CC1)CCCCC2	28%
O=C(Nc1ccccc1F)N1CC2CCC(C1)N2Cc1cccs1	5%
O=[S+]([O-])(Nc1ccccc1)c1ccc2c(c1)OCCN(Cc1ccsc1)C2	-4%[44.1 µM]
Cc1cccc([C@H]2C[C@@H](O)[C@@H](O)[C@@H]2NCC2CCCC2)c1	-3%[44.1 µM]
O=C(Nc1ccccc1)N1CCC(N2CC3CC(C2)[C@H]2CCCC(=O)N2C3)CC1 (stereo not given in full)	1%
NC(=O)c1cccc(CN2CCCC23Cc2ccccc2NC3=O)c1 (stereo not given)	-6%
CC(=O)N1CCC(NC[C@H]2C[C@@H]3CCN2C[C@@H]3c2cc(C3CCCC3)nc(C)n2)CC1	i
COCC1CN(C(C)=O)CC12CCN(Cc1cccnc1)CC2 (stereo not given)	16%
COc1ccc(S(=O)(=O)N2CCCC(Cc3noc(-c4cnccn4)n3)C2)cc1 (stereo not given)	i
O=S(=O)(Cc1noc([C@@H]2C[C@@H](O)CN2Cc2ncc[nH]2)n1)c1ccc(F)cc1	i
CN(C)[C@@H]1CN(Cc2cccc(F)c2F)CC[C@@H]1CNC(=O)C1CC1	i
CCOc1ccc(-c2nnc(SCC(=O)NCCc3ccc(OC)c(OC)c3)nc2-c2ccc(OCC)cc2)cc1	-26%
CCOC(=O)C[C@@H]1C[C@@H](C(C)C)[C@H](CNC(=O)c2cccnc2)C=C1C	i
O=C(Cc1c[nH]c2ncc(-c3cccnc3)cc12)NCc1cccc(F)c1	6.3µM*
CS(=O)(=O)c1ccc(CN2CCN(c3ncc(F)cn3)CC2)cc1	-6%
CCN1CCN(CCCNC(=O)c2cnn(-c3ccc(OC)cc3)c2C2CCN(C(=O)OC(C)(C)C)CC2)CC1	-25%
COc1cc(=O)n2c(c1C(=O)Nc1cc(Cl)cc(Cl)c1)CCCC2	36%
CC(=O)NC1(C)CCN(Cc2ccc(-c3ccc([S+](C)(=O)[O-])cc3)cc2)C1 (stereo not given)	i
Cc1nc2scc(CC(=O)NC(C)C(C)C)n2c(=O)c1-c1cc(C)n(-c2ccccc2F)n1 (stereo not given)	i
COc1ccc(-c2nc3c(c(=O)[nH]2)CCN(C(=O)Nc2cc(F)cc(F)c2)C3)cc1	i
CCOC(=O)c1cccc(NC(=O)CCn2c(-c3ccc(F)cc3)cc(C(=O)OCC)c2C)c1	0.1µM*
CC(=O)NCC(=O)N1CCCC(C(=O)Nc2cccc(-c3ccc(F)cc3)c2)C1 (stereo not given)	-16%
COC(=O)c1ccc2nc(CO[C@H]3CN(C(=O)C4CCOCC4)C[C@H]3F)[nH]c2c1	-7%[44.1 µM]
SMILES	Pf Dd2 growth
COc1ccc(OC)c(-c2cnc3[nH]cc(CC(=O)NCc4cccnc4)c3c2)c1	i
COc1cc2c(cc1Oc1ccccc1)NC(=O)C21CCN(c2ncc(F)cn2)CC1	4.5µM*
Cc1ccc(-c2nnc3ccc(NCc4ccc5c(c4)OCO5)nn23)nc1	-7%[44.1 µM]
CCOc1cccc(C2Nc3ccccc3-c3cc(C)nn32)c1O (stereo not given)	1µM*
CCOCC(=O)NCCc1noc(-c2ccccc2)n1	-6%
Fc1ccc(-c2ccc3ncc(Nc4ncccn4)n3n2)cc1	1%[44.1 µM]
O=C1CCN(S(=O)(=O)c2ccccc2)CCCN(C(=O)NC2CCCCC2)CCN1	i
COc1ccc(N2CCN(CC(O)COc3ccc(C)c(C)c3)CC2)cc1 (stereo not given)	23%
CCn1c2c(c(=O)n3ncc(C(=O)Nc4ccc(F)cc4Cl)c13)CN(Cc1ccc(OC)cc1)CC2	11µM*
CS(=O)(=O)N[C@H]1[C@H](O)[C@H](O)C[C@@H]1c1ccccc1	-6%[44.1 µM]
COc1ccc(NC(=O)N2CC[C@@H](CC(=O)O)[C@@H](CC3=NCCc4cc(OC)c(OC)cc43)C2)cc1	-8%
C=C[C@H]1CN2CC[C@H]1C[C@@H]2CNCc1ccc(SC)cc1	7.1µM*
O=C1CCN(Cc2cccnc2)CCCC(C(=O)NCCCn2cccn2)CCN1 (stereo not given)	8%
O=C(c1ccccc1)N1CCC2(C1)C(=NC1CCCCC1)NC(=O)N2c1cc(F)cc(F)c1 (stereo not given)	9%
Cc1cc(Nc2ccc(F)cc2F)nc(-n2nc(C)cc2C)n1	-23%
CNC(=O)c1cn2c(n1)CN(C(=O)OC)CC2	9%[44.1 µM]
O=C1NC(=NC2CCCCC2)C2(CCN(CC3CC3)C2)N1c1cccnc1 (stereo not given)	-10%
CC(C)OCCCN1C(=O)c2[nH]nc(-c3ccccc3O)c2C1c1cccc(OCc2ccccc2)c1 (stereo not given)	5.6µM*
CCN(Cc1ccccc1)C(=O)c1sc2nc3n(c(=O)c2c1C)CCCC3	235%[5.79 µM]
CC(=O)Nc1ccc(OCC(=O)O)nc1	4%
CCCN1CCC2(Cc3ccccc3CN(C(C)=O)C2)C1 (stereo not given)	-3%
